# Test results taken from the supplement of paper PMC12282887.
# ± gives the standard deviation of the averaged measurements.
# Assays:
# Experiment in all cases: promoter activity interaction Z-score (Lux/OD deviation from empty-vector control); higher = stronger promoter induction by the compound
# [1] = system: E. coli BW25113 acrABp lux reporter
# Summary of the method: (§1)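 Four 1:2 dilutions of each compound were tested in biological duplicates on E. coli BW25113 carrying low-copy luxCDABE promoter reporters, either wild type or deleted for one of three genes. Cultures of 40 µl LB Lennox in 384-well plates were kept at 37°C and read for OD600 and luminescence every 30 min for 12 h. Integration windows were 0–8 h for wild type and 1–9 h for deletion strains, and wells under 10% of the median growth value were discarded. The score is a Z-transformed residual of growth-normalised luminescence relative to a control fit.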
# [2] = system: E. coli BW25113 micFp lux reporter
# Summary of the method: as §1
# [3] = system: E. coli BW25113 ompFp lux reporter
# Summary of the method: as §1
# [4] = system: E. coli BW25113 robp lux reporter
# Summary of the method: as §1
# [5] = system: E. coli BW25113 soxSp lux reporter
# Summary of the method: as §1
# [6] = system: E. coli BW25113 tolCp lux reporter
# Summary of the method: as §1
# [7] = 21.6 µg/ml, genetic background: wild type
# [8] = 21.6 µg/ml, genetic background: ΔmarA
# [9] = 21.6 µg/ml, genetic background: Δrob
# [10] = 21.6 µg/ml, genetic background: ΔsoxS
# [11] = 43.2 µg/ml, genetic background: wild type
# [12] = 43.2 µg/ml, genetic background: ΔmarA
# [13] = 43.2 µg/ml, genetic background: Δrob
# [14] = 43.2 µg/ml, genetic background: ΔsoxS
# [15] = 86.4 µg/ml, genetic background: wild type
# [16] = 86.4 µg/ml, genetic background: ΔmarA
# [17] = 86.4 µg/ml, genetic background: Δrob
# [18] = 86.4 µg/ml, genetic background: ΔsoxS
# [19] = 172.7 µg/ml, genetic background: wild type
# [20] = 172.7 µg/ml, genetic background: ΔmarA
# [21] = 172.7 µg/ml, genetic background: Δrob
# [22] = 172.7 µg/ml, genetic background: ΔsoxS
smiles,measurement,setting,value
COc1ccc2[nH]c([S+]([O-])Cc3ncc(C)c(OC)c3C)nc2c1 (stereo unspecified) [Omeprazole],promoter activity interaction Z-score,[1]; [7],-0.337 ± 0.014
same,promoter activity interaction Z-score,[1]; [8],0.346 ± 0.48
same,promoter activity interaction Z-score,[1]; [9],-0.0504 ± 0.066
same,promoter activity interaction Z-score,[1]; [10],-0.13 ± 0.54
same,promoter activity interaction Z-score,[1]; [11],-0.353 ± 0.082
same,promoter activity interaction Z-score,[1]; [12],-0.358 ± 0.072
same,promoter activity interaction Z-score,[1]; [13],-0.105 ± 0.12
same,promoter activity interaction Z-score,[1]; [14],-0.0181 ± 0.095
same,promoter activity interaction Z-score,[1]; [15],-0.362 ± 0.37
same,promoter activity interaction Z-score,[1]; [16],-0.395 ± 0.11
same,promoter activity interaction Z-score,[1]; [17],-0.192 ± 0.19
same,promoter activity interaction Z-score,[1]; [18],-0.303 ± 0.19
same,promoter activity interaction Z-score,[1]; [19],-0.479 ± 0.43
same,promoter activity interaction Z-score,[1]; [20],-0.193 ± 0.65
same,promoter activity interaction Z-score,[1]; [21],-0.199 ± 0.17
same,promoter activity interaction Z-score,[1]; [22],-0.532 ± 0.35
same,promoter activity interaction Z-score,[2]; [7],-0.467 ± 0.1
same,promoter activity interaction Z-score,[2]; [8],-0.0778 ± 0.095
same,promoter activity interaction Z-score,[2]; [9],-0.00843 ± 0.2
same,promoter activity interaction Z-score,[2]; [10],-0.201 ± 0.026
same,promoter activity interaction Z-score,[2]; [11],-0.228 ± 0.15
same,promoter activity interaction Z-score,[2]; [12],-0.00184 ± 0.029
same,promoter activity interaction Z-score,[2]; [13],0.0425 ± 0.23
same,promoter activity interaction Z-score,[2]; [14],-0.0104 ± 0.033
same,promoter activity interaction Z-score,[2]; [15],-0.311 ± 0.11
same,promoter activity interaction Z-score,[2]; [16],0.141 ± 0.0042
same,promoter activity interaction Z-score,[2]; [17],0.11 ± 0.088
same,promoter activity interaction Z-score,[2]; [18],0.0651 ± 0.15
same,promoter activity interaction Z-score,[2]; [19],-0.637 ± 0.076
same,promoter activity interaction Z-score,[2]; [20],0.0179 ± 0.059
same,promoter activity interaction Z-score,[2]; [21],-0.0934 ± 0.045
same,promoter activity interaction Z-score,[2]; [22],-0.467 ± 0.12
same,promoter activity interaction Z-score,[3]; [7],-0.482 ± 0.29
same,promoter activity interaction Z-score,[3]; [8],-0.539 ± 0.12
same,promoter activity interaction Z-score,[3]; [9],-0.476 ± 0.1
same,promoter activity interaction Z-score,[3]; [10],-0.299 ± 0.19
same,promoter activity interaction Z-score,[3]; [11],-0.42 ± 0.17
same,promoter activity interaction Z-score,[3]; [12],-0.516 ± 0.55
same,promoter activity interaction Z-score,[3]; [13],-0.244 ± 0.2
same,promoter activity interaction Z-score,[3]; [14],-0.555 ± 0.25
same,promoter activity interaction Z-score,[3]; [15],-1.02 ± 0.014
same,promoter activity interaction Z-score,[3]; [16],-0.56 ± 0.35
same,promoter activity interaction Z-score,[3]; [17],-0.352 ± 0.17
same,promoter activity interaction Z-score,[3]; [18],-0.773 ± 0.19
same,promoter activity interaction Z-score,[3]; [19],-0.996 ± 0.11
same,promoter activity interaction Z-score,[3]; [20],-0.786 ± 0.12
same,promoter activity interaction Z-score,[3]; [21],-1.14 ± 0.44
same,promoter activity interaction Z-score,[3]; [22],-1.41 ± 0.14
same,promoter activity interaction Z-score,[4]; [7],-0.44 ± 0.32
same,promoter activity interaction Z-score,[4]; [8],-0.171 ± 0.43
same,promoter activity interaction Z-score,[4]; [9],-0.295 ± 0.01
same,promoter activity interaction Z-score,[4]; [10],0.394 ± 0.34
same,promoter activity interaction Z-score,[4]; [11],0.141 ± 0.33
same,promoter activity interaction Z-score,[4]; [12],0.325 ± 0.23
same,promoter activity interaction Z-score,[4]; [13],-0.173 ± 0.37
same,promoter activity interaction Z-score,[4]; [14],0.145 ± 0.46
same,promoter activity interaction Z-score,[4]; [15],-0.722 ± 0.046
same,promoter activity interaction Z-score,[4]; [16],0.298 ± 0.23
same,promoter activity interaction Z-score,[4]; [17],-0.445 ± 0.32
same,promoter activity interaction Z-score,[4]; [18],-0.519 ± 0.64
same,promoter activity interaction Z-score,[4]; [19],-0.656 ± 0.28
same,promoter activity interaction Z-score,[4]; [20],-0.167 ± 0.31
same,promoter activity interaction Z-score,[4]; [21],-0.507 ± 0.035
same,promoter activity interaction Z-score,[4]; [22],-0.379 ± 0.46
same,promoter activity interaction Z-score,[5]; [7],-0.231 ± 0.11
same,promoter activity interaction Z-score,[5]; [8],-0.202 ± 0.05
same,promoter activity interaction Z-score,[5]; [9],-0.257 ± 0.062
same,promoter activity interaction Z-score,[5]; [10],-0.178 ± 0.32
same,promoter activity interaction Z-score,[5]; [11],-0.256 ± 0.0098
same,promoter activity interaction Z-score,[5]; [12],-0.206 ± 0.022
same,promoter activity interaction Z-score,[5]; [13],-0.175 ± 0.12
same,promoter activity interaction Z-score,[5]; [14],-0.281 ± 0.054
same,promoter activity interaction Z-score,[5]; [15],-0.301 ± 0.081
same,promoter activity interaction Z-score,[5]; [16],-0.305 ± 0.1
same,promoter activity interaction Z-score,[5]; [17],-0.0539 ± 0.1
same,promoter activity interaction Z-score,[5]; [18],-0.344 ± 0.12
same,promoter activity interaction Z-score,[5]; [19],-0.333 ± 0.024
same,promoter activity interaction Z-score,[5]; [20],-0.374 ± 0.013
same,promoter activity interaction Z-score,[5]; [21],-0.226 ± 0.14
same,promoter activity interaction Z-score,[5]; [22],-0.806 ± 0.14
same,promoter activity interaction Z-score,[6]; [7],-0.0562 ± 0.63
same,promoter activity interaction Z-score,[6]; [8],-0.81 ± 0.13
same,promoter activity interaction Z-score,[6]; [9],-0.978 ± 0.82
same,promoter activity interaction Z-score,[6]; [10],-0.661 ± 0.85
same,promoter activity interaction Z-score,[6]; [11],0.122 ± 0.9
same,promoter activity interaction Z-score,[6]; [12],-0.409 ± 0.93
same,promoter activity interaction Z-score,[6]; [13],-0.642 ± 0.94
same,promoter activity interaction Z-score,[6]; [14],0.332 ± 0.16
same,promoter activity interaction Z-score,[6]; [15],-0.33 ± 0.54
same,promoter activity interaction Z-score,[6]; [16],0.11 ± 0.23
same,promoter activity interaction Z-score,[6]; [17],0.71 ± 0.025
same,promoter activity interaction Z-score,[6]; [18],0.0744 ± 0.91
same,promoter activity interaction Z-score,[6]; [19],0.169 ± 0.58
same,promoter activity interaction Z-score,[6]; [20],-0.0827 ± 1.5
same,promoter activity interaction Z-score,[6]; [21],0.0999 ± 0.066
same,promoter activity interaction Z-score,[6]; [22],-0.969 ± 0.63
